ST2 inh: inhibitors of human ST2 (IL1RL1) binding to IL-33; Q01638; AlphaLISA ST2-Fc/biotin-IL-33 interaction, 1 h; inhibition, % for hits at 17 µM; 78,000 tested, 2.3% active; AID 1259354; in the data active = inhibition above about 30%
Target sequence (Q01638 whole entry, looked up): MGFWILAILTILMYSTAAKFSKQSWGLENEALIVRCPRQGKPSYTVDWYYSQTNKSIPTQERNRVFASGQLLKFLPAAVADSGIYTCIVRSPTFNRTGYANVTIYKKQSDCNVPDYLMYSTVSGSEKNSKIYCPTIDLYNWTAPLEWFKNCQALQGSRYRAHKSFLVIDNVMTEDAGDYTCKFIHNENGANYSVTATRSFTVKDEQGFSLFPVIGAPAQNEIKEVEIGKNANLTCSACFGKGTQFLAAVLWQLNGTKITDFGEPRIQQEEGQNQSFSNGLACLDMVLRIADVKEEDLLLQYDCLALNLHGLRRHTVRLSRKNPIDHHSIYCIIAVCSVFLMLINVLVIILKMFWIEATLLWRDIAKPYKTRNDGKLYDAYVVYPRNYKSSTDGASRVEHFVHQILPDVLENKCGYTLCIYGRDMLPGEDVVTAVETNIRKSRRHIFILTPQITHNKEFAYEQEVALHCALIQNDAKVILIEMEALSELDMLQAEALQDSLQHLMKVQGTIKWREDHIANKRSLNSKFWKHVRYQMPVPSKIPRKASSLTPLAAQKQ
Each line names hits and unclear results; the compound was inactive in the other large screens. Many of the other results were omitted from the sample, so hits are more common in it than they were.

Cc1ccc(-c2cn[nH]c2C2CCCN(C(=O)CCn3cnnn3)C2)cc1 (configuration not stated)	none
CC1(C)[C@H]2CC=C(CCNC(=O)Cn3cc(NC(=O)c4ccc5c(c4)OCO5)cn3)[C@@H]1C2	none
Cc1ccc(C)c(NC(=O)C(NS(=O)(=O)c2ccc3c(c2)oc(=O)n3C)C(C)C)c1 (configuration not stated)	none
COc1cc(Br)c(/C=C2\C(=O)N(c3cccc(Cl)c3)N=C2C)cc1OC	none
Cc1[nH]n(-c2ccccc2)c(=O)c1C(c1ccco1)c1c(C)[nH]n(-c2ccccc2)c1=O	ST2 inh 51%
CN(C)CCCn1c(-c2ccc([N+](=O)[O-])cc2)csc1=Nc1ccccc1	ST2 inh 51%
CCCCN(C)C(=O)c1sc2nc(C)nc(N3CCOCC3)c2c1C	none
CC(C)(C)c1[nH]nc2c1C(c1ccccc1Cl)C(C#N)=C(N)O2 (configuration not stated)	none
COc1ccccc1/C=C/C1=NC(=C\c2cccc([N+](=O)[O-])c2)/C(=O)O1	none
COC(=O)c1ccc(CNCc2cccnc2N2CCCC(O)C2)cc1 (configuration not stated)	none
COc1ccc(C2C(C#N)=C(N)Oc3n[nH]c(-c4ccc5c(c4)OCO5)c32)cc1O (configuration not stated)	none
O=C1Nc2ccccc2C1=Nc1cccc(S(=O)(=O)Nc2ccccc2)c1	none
O=C(c1coc(=O)c2ccccc12)N1CCC2(CC1)OCCO2	none
O=C1NC(=O)c2cc(N=Cc3ccc(Cl)cc3)ccc21	none
CCOC(=O)c1sc(NC(=O)C2CC2c2ccccc2)c(C(=O)OCC)c1C (configuration not stated)	none
COC(=O)c1ccc(Cl)cc1NC(=O)N1CCN(Cc2nc3cccnc3n2-c2ccccc2)CC1	none
O=C(NCCCN1CCN(c2ccc(F)cc2)CC1)c1cccn2c(=O)c3ccccc3nc12	none
COc1ccc(-c2cc(=O)c3cc(Br)ccc3o2)cc1OC	ST2 inh 31%
Cc1cc(C)[n+]2c(c1C#N)SCC2C(Br)c1ccccc1 (configuration not stated)	ST2 inh 58%
Clc1ccc(CNc2ncnc3ccccc23)cc1	none
O=c1oc(-c2ccc(Oc3ccccc3)cc2)nc2ccccc12	none
O=[N+]([O-])c1ccc(N2CCN(S(=O)(=O)Cc3ccccc3)CC2)cc1NCc1cccnc1	none
CN(Cc1ccccc1)C(=O)c1ccc(Cl)cc1Cl	none
Cc1cc(C)n(Cc2ccc(C(=O)N3CCC4(CN(C)C(=O)O4)C3)cc2)n1 (configuration not stated)	none
N#CC1=C2SCN(c3cccc(Cl)c3)CN2C(=O)CC1c1ccccc1F (configuration not stated)	none
C#CCNC(=O)CC[C@@H]1CNC(=O)[C@@H]2C[C@H](NC(=S)NCCOC)CN12	none
COc1cccc2cc(-c3nc(-c4ccc(C)cc4)cs3)c(=O)oc12	none
COc1cc(OC)c(CN2CCN(c3ccccc3F)CC2)cc1Br	ST2 inh 36%
CS(=O)(=O)N(Cc1ccccc1Cl)c1ccc(C(=O)N2CCc3ccccc3C2)cc1	none
COc1ccc(-c2oc3ncn(CCO)c(=N)c3c2-c2ccc(OC)cc2)cc1	none
CCOc1ccc(OCCCOc2cc(C=O)ccc2OC)cc1	none
Cc1ccc(NCN2C(=O)S/C(=C/c3ccccc3)C2=O)cc1Cl	none
CCOC(=O)C1C(=O)C=C(c2cccs2)CC1c1cccc(F)c1 (configuration not stated)	ST2 inh 47%
O=C(CCC(=O)NC1CCCCCC1)NC1CCCCCC1	none
COc1ccc(C(=O)N2CCCc3ccccc32)cc1	none
C=CCN1C(=Nc2cccnc2)SCC1(O)c1ccc(C)cc1 (configuration not stated)	ST2 inh 59%
COc1ccc(Nc2cc(C)nc(N3CCN(S(=O)(=O)c4ccc(OC)cc4)CC3)n2)cc1	none
COc1ccccc1-c1cc2n(C)c(C)c(CCC(=O)Nc3cccc(F)c3)c(=O)n2n1	none
Brc1ccc(CSc2nnc3c(n2)[nH]c2ccccc23)cc1	none
O=C(NC1CCCC1)c1cc(I)ccc1Cl	none
N#CC1=C(N)Oc2cc(N)ccc2C1c1cccc(I)c1 (configuration not stated)	none
CCCC(C)CN1CCC(n2cc(CN(C)C)nn2)CC1 (configuration not stated)	none
CC(=O)Nc1ccccc1/C=C/c1ccc2c(C)ccc(O)c2n1	none
COC(=O)[C@H]1CN(C(=O)NC(C)C)CCN1C(=O)c1cccs1	none
Cc1nc2c3c(-c4ccccc4)nc(N4CCN(C)CC4)nc3nn2c(C)c1CCC(=O)O	none
Cc1cccc(N(C(=O)Cn2nnnc2N)C2(C(=O)Nc3c(C)cccc3C)CCCCC2)c1	none
Cc1cccc2oc(-c3cc(N=Cc4cc([N+](=O)[O-])ccc4O)ccc3O)nc12	ST2 inh 32%
C=C1c2cc(OCC)ccc2NC(=O)N1c1ccccc1	none
Cc1[nH]c2ccccc2c1SCCNC(=O)c1ccccc1C(F)(F)F	none
Nc1ccc(N)c2c1C(=O)c1c(N)ccc(N)c1C2=O	ST2 inh 94%
CCc1noc(C)c1C(=O)N(CC)CC1CCN(CCc2ccccc2C)CC1	none
Cc1ccc(-c2csc(=Nc3ccccc3)n2CCCN(C)C)cc1	ST2 inh 42%
Cc1cc2n(c1)CCn1c(C)ccc1-2	ST2 inh 63%
Cc1nn(S(=O)(=O)c2ccc(Br)cc2)c(C)c1Sc1ccccc1	none
O=C(Cn1c(=O)n(-c2ccc(F)cc2)c(=O)c2sccc21)NCc1ccco1	none
COc1ccc(OC)c(C2C=C(Nc3ccccc3)C(=O)N2c2ccccc2)c1 (configuration not stated)	none
CCCCNC(=O)CSc1ncnc2nc[nH]c12	none
CC(=O)c1cccc(NC(=O)Cn2c(-c3nonc3N)nc3ccccc32)c1	none
CC(C)(C)c1cc(CN2CCCC(N3CCCC3=O)C2)[nH]n1 (configuration not stated)	none
Cc1ccc2oc(-c3ccc(NC(=O)c4ccc5c(c4)OCCO5)cc3O)nc2c1	ST2 inh 32%
COc1ccc(N=Cc2cccc(OC)c2O)c(OC)c1	none
Cc1cccc(-c2cc(C(=O)n3nc(C)cc3C)c3ccccc3n2)c1	none
CCc1c(-c2ccccc2)nc2ccccc2c1C(=O)O	none
Cc1nn(C(=O)c2cccs2)c(C)c1Sc1ccc(Cl)cc1	none
Nc1cccc2c1C(=O)N(c1ccc(O)cc1)C2=O	none
O=C(c1ccco1)N1CCN(C(=O)c2cccn3c(=O)c4c5c(sc4nc23)CCCC5)CC1	none
N#CC1=C(N)Oc2nc[nH]c(=O)c2C1c1ccccc1Cl (configuration not stated)	ST2 inh 94%
CN1CCc2cc(O)c(O)cc2C(c2ccccc2)C1 (configuration not stated)	none
CC(=O)n1c2c(c3ccccc31)OC(N)=C(C#N)C2c1ccc(Br)cc1 (configuration not stated)	none
O=c1oc(/C=C/c2cccs2)nc2sc3c(c12)CCCC3	none
CCOc1ccc(NC(=O)CC2CCCCC2)cc1	none
COc1ccccc1N1CCN(C(=O)COc2cc(C)c(Br)c(C)c2)CC1	none
Cc1ccc(-c2[nH]nc3c2C(c2cccc(F)c2)C(C#N)=C(N)O3)cc1 (configuration not stated)	none
Nc1cc(C(=O)O)ccc1NC1CCCCC1	ST2 inh 31%
Cc1nn(C(=O)c2cccnc2)c(C)c1Sc1ccc(Br)cc1	none
CCN(CC)C(=O)[C@@H]1C[C@@H](N)CN1C(=O)c1c(C)[nH]c(C(C)=O)c1C	none
Cc1n[nH]c(C)c1S(=O)(=O)N1CCC(C(=O)NC2CCCc3ccccc32)CC1 (configuration not stated)	none
CC(C)CC(C(=O)Nc1cccc(C(F)(F)F)c1)N1C(=O)c2ccccc2C1=O (configuration not stated)	none
O=c1[nH]c(=O)c2nc3c(ccc4nsnc43)nc2[nH]1	none
Cc1cc(C)c(S(=O)(=O)N=C2C=CC(=O)c3ccccc32)c(C)c1	ST2 inh 39%

Assay outcomes: PubChem BioAssay, Paczesny and Yang Labs, IUPUI and University of Michigan
